Screens (PubChem)
HCMV antiviral: qHTS Assay for inhibitors of the human cytomegalovirus (HCMV). 410,000 compounds, 4.5% hits. HFF cells, HCMV-luciferase reporter, 72 h; stronger effect = lower value. activity change, negative = inhibition, % at 57.5 µM; in the data active means activity change below about -60%; inconclusive means no clear call, values can overlap the other calls; inactive means above about -39%
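Cell-based, HFFs, 1000 cells/well, 16 h 37C; cpds in DMSO + HCMV-luc, MOI 1 PFU/cell; 72 h 37C; OneGlo luminescence after 5 min RT; norm. to buffer vs Salinomycin 10uM.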
HCV inhibitor: qHTS Assay for Inhibitors of Hepatitis C Virus (HCV) | 340,000 compounds, 3.4% hits | Potency, µM (top dose mostly 41.8 µM), actives largely listed as inhibitors | Huh7.5.1 HCVcc-Cre infection, luciferase reporter, 44 h; active means well fitted inhibition curve with a large enough effect; inconclusive means small, poorly fitted or top-dose-only effect, or another doubt; inactive means no such curve, though single readings can be large or run the other way
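Infectious HCVcc-Cre (~0.5 moi) was added to cells just after compound, with cells seeded 4 h earlier at 1,000 per well. Luciferase activity after 44 h culture reported infection; substrate was incubated 15 min at room temperature before reading.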
FMDV inh: High Throughput Screening for Foot and Mouth Disease Virus Antivirals; 410,000 compounds, 1.2% hits; Potency, µM (top dose mostly 57.9 µM), actives largely listed as inhibitors; FMDV antiviral cell-based qHTS; calls by dose curve; tested in HEK293T cells; further: read-out not given here; nearly all actives have a fitted effect of over 45% in size
Lassa entry inh: qHTS for Inhibitors of binding or entry into cells for Lassa Virus; AID 540256, 2011; 300,000 compounds, 1.2% hits; Lassa virus pseudotype entry inhibition, cell reporter; Potency, µM (series often up to 37.9 µM), usual class: inhibitors; calls by dose curve; tested in HEK293 cells; further: nearly all actives have a fitted effect of over 50% in size
SARS PLP yeast: qHTS of Yeast-based Assay for SARS-CoV PLP | 330,000 compounds, 0.19% hits | S. cerevisiae expressing SARS-CoV PLpro, growth rescue | AID 485353, 2010 | Potency, µM (top dose mostly 32.9 µM), actives largely listed as activators; calls by dose curve; further: nearly all actives have a fitted effect of over 55% in size
Marburg entry inh: qHTS for inhibitors of binding or entry into cells for Marburg Virus. Potency, µM (titrated, usually from 37.8 µM), most hits filed as inhibitors. Marburg virus pseudotyped entry inhibition, cell reporter. 300,000 compounds, 1.8% hits; calls by dose curve; tested in HEK293 cells
Large screens that a line does not name were inactive. Hits are enriched below; roughly 8% of the tested compounds scored in any of these assays.

COc1cccc([C@@H]2Oc3ccc(OC)cc3C[C@H]2OC(=O)N[C@H]2CCCc3ccccc32)c1	none (no result: HCMV antiviral, HCV inhibitor, FMDV inh, Lassa entry inh, SARS PLP yeast)
CCOc1ccc(-c2nc(SCC(=O)NCCOC)c(-c3ccc(OC)c(OC)c3)[nH]2)cc1	none (no result: HCV inhibitor, SARS PLP yeast)
CCOc1ccccc1CNC(=O)c1cc(-c2ccc(Cl)s2)nc2ccccc12	none (no result: HCV inhibitor, SARS PLP yeast)
Cc1cc(NC(=O)CSc2nc(C3CCCCC3)nc3ccccc23)no1	HCMV antiviral -76, FMDV inh inconclusive
O=C(NCC1OCCc2ccccc21)c1ccc(NC(=O)c2ccc(Cl)cc2Cl)cc1 (stereo not drawn)	HCV inhibitor inconclusive, FMDV inh inconclusive
O=C(NCC1OCCc2ccccc21)c1ccc(NC(=O)c2ccccc2Cl)cc1 (stereo not drawn)	HCMV antiviral inconclusive, HCV inhibitor inconclusive, FMDV inh 14.1µM, Lassa entry inh inconclusive, Marburg entry inh 7.94µM
CCCN(CCC)C(=O)c1c[nH]c2ccc(S(=O)(=O)N(C)c3ccc(OCC)cc3)cc2c1=O	HCMV antiviral inconclusive (no result: HCV inhibitor, SARS PLP yeast, Marburg entry inh)
Cc1ccc2ccc(C(Nc3ccccn3)c3ccccc3)c(O)c2n1 (stereo not drawn)	HCV inhibitor inconclusive, Lassa entry inh inconclusive, SARS PLP yeast 11µM
CC(C)C/C=C1\CCc2c([nH]c3ccccc23)C1=O	none
CCN(c1nc(N)c(C(=O)N=C(N)N)nc1Cl)C(C)C	HCMV antiviral -62, HCV inhibitor inconclusive, Lassa entry inh inconclusive, Marburg entry inh 14µM (no result: SARS PLP yeast)
NS(=O)(=O)c1ccc(CCNC(=O)CNC(=O)c2ccc(F)cc2)cc1	none
CCNc1ncc2nc(-c3ccc(F)cc3)c(=O)n(CCOC)c2n1	none (no result: HCMV antiviral, HCV inhibitor, Lassa entry inh, SARS PLP yeast, Marburg entry inh)
CCCC(=O)Nc1ccc(C(=O)/C=C/c2ccc(SC)cc2)cc1	HCV inhibitor 11µM, Lassa entry inh inconclusive, Marburg entry inh inconclusive
COc1ccc(-c2ccc(C#N)c(OC(=O)c3c(Cl)cccc3Cl)n2)cc1	HCV inhibitor 5µM, Lassa entry inh inconclusive (no result: SARS PLP yeast)
CCCCOc1ccc(/C=C/C(=O)OCC(=O)N2CC(=O)Nc3ccccc32)cc1OCC	HCV inhibitor 7.94µM, FMDV inh 12.6µM
COc1ccc(-c2nc3cc(C)ccc3cc2CN(C(=O)c2cccs2)C2CC2)cc1OC	none (no result: HCMV antiviral, HCV inhibitor, Lassa entry inh, SARS PLP yeast, Marburg entry inh)
CCCCC(=O)Nc1cccc(-c2nc3ccccc3s2)c1	Lassa entry inh inconclusive, Marburg entry inh inconclusive (no result: HCV inhibitor, SARS PLP yeast)
COc1ccc2c(c1)C(n1c(C)ccc1C)C(=O)N2C (stereo not drawn)	none (no result: HCV inhibitor, FMDV inh, Lassa entry inh, SARS PLP yeast, Marburg entry inh)
CCOc1ccccc1NC(=O)N(Cc1ccc(F)cc1)C1CCN(CC)CC1	Lassa entry inh inconclusive (no result: HCV inhibitor, SARS PLP yeast, Marburg entry inh)
O=C(NCCc1ccccc1)c1cccc(NC(=O)C2CCC2)c1	HCV inhibitor inconclusive, Lassa entry inh inconclusive (no result: SARS PLP yeast, Marburg entry inh)
CN(C)CCCN1c2ccccc2Sc2ccccc21	HCMV antiviral inconclusive, FMDV inh inconclusive, Lassa entry inh inconclusive, Marburg entry inh 18µM
CCc1ccc(NC(=O)Nc2cn(C)c(=O)c3ccccc23)cc1	none (no result: HCV inhibitor, SARS PLP yeast, Marburg entry inh)
COc1cccc(N=Nc2ccc(O)c3ncccc23)c1	HCMV antiviral -100, HCV inhibitor 6.3µM, Lassa entry inh inconclusive, Marburg entry inh inconclusive
O=S(=O)(O)c1cc(O)ccc1O	HCMV antiviral inconclusive (no result: Lassa entry inh, Marburg entry inh)
O=c1ccnc(Nc2ccc([N+](=O)[O-])cc2)[nH]1	HCMV antiviral -71, Marburg entry inh inconclusive (no result: SARS PLP yeast)
CCC(C)NC(=O)CSc1ccc(S(=O)(=O)N(C)C2CCCCC2)cn1 (stereo not drawn)	HCV inhibitor inconclusive, Lassa entry inh 4µM, Marburg entry inh inconclusive
O=C(Nc1cccc(C(=O)O)c1)Nc1ccccc1Cl	FMDV inh 10µM, Lassa entry inh 4µM, Marburg entry inh 8.9µM
Cc1cc(C)c(CN2C(=O)c3ccccc3S(=O)(=O)c3ccc(C(=O)OCC4CCCO4)cc32)c(C)c1 (stereo not drawn)	Lassa entry inh inconclusive (no result: HCV inhibitor, SARS PLP yeast, Marburg entry inh)
CCOC(=O)c1c(S(=O)(=O)N2CCC(C(=O)Nc3cccc(C#N)c3)CC2)c(C)n(C)c1C	none (no result: HCV inhibitor, SARS PLP yeast, Marburg entry inh)
COc1cc2ncn(-c3cc(OCc4ccccc4C(F)(F)F)c(C(=O)N(C)C)s3)c2cc1OC	none (no result: HCMV antiviral, HCV inhibitor, FMDV inh, SARS PLP yeast, Marburg entry inh)
Cc1cc(C)cc(-n2ccn(CC(=O)Nc3ccccc3C(F)(F)F)c(=O)c2=O)c1	none (no result: HCV inhibitor, SARS PLP yeast, Marburg entry inh)
O=C(NC1=NCCS1)c1ccccc1OCc1ccccc1Cl	HCV inhibitor 12.6µM (no result: Lassa entry inh, Marburg entry inh)
CCc1sc(C(=O)NCCc2ccc(S(N)(=O)=O)cc2)cc1C	HCV inhibitor inconclusive
Cn1c(CNC(=O)CSc2n[nH]c(-c3ccccc3Cl)n2)nc2ccccc21	none (no result: HCV inhibitor, SARS PLP yeast, Marburg entry inh)
COc1ccc(-c2nnc(SCC(=O)NCc3ccccc3)nc2-c2ccc(OC)c(OC)c2)cc1OC	HCMV antiviral -78, Lassa entry inh inconclusive (no result: HCV inhibitor, SARS PLP yeast, Marburg entry inh)
CCOC(=O)C(Nc1ccccc1NC(=O)OC(C)(C)C)C(=O)Nc1c(C)cccc1C (stereo not drawn)	none (no result: HCV inhibitor, FMDV inh, Lassa entry inh, SARS PLP yeast, Marburg entry inh)
O=C(CCNS(=O)(=O)c1ccc2c(c1)CCN2C(=O)C1CC1)N1CCN(c2cccc(C(F)(F)F)c2)CC1	HCMV antiviral -60.0, FMDV inh inconclusive (no result: HCV inhibitor, SARS PLP yeast, Marburg entry inh)
Cc1cccc2cc(CN(Cc3cccs3)S(=O)(=O)c3ccc4c(c3)OCCO4)c(=O)[nH]c12	HCMV antiviral -84, HCV inhibitor inconclusive, Lassa entry inh inconclusive
O=C(NCc1ccccc1CN1CCCC1)C1CCN(S(=O)(=O)c2ccc(F)c(F)c2)CC1	HCMV antiviral -100.9, Marburg entry inh inconclusive
CN1CCN(C2Cc3cc(Cl)ccc3Sc3cc(F)ccc32)CC1 (stereo not drawn)	HCMV antiviral -78, HCV inhibitor inconclusive, FMDV inh inconclusive, Lassa entry inh inconclusive, Marburg entry inh inconclusive (no result: SARS PLP yeast)
